Test results from PubChem BioAssay AID1508600 (Functional Genomics Laboratory (NCATS/FGL), 2020).
Among all 53,000 sequences or so, about 3,700 (7%) were called active.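 The calls were made as follows: active = gene knockdowns whose robust z-score for IL-1 alpha signal is at least 2 or at most -2, so actives lie on both sides; inactive = the rest.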 The sample as a whole holds a higher share of actives than the screen did.

Assay: Components of the Cytosolic LPS Sensing Pathway: Gene Identification via Genome-wide siRNA Screen;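 also: robust z of the log signal after scaling to non-targeting control siRNA wells of the plate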
Settings: RAW264.7 macrophages, IL-1a HTRF, actives lie on both sides, screened at 100 nM (by protocol), cells primed 5 h with Pam3CSK4 first
Outline: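 Using IL-1a HTRF as read-out, the screen measured release from RAW264.7 cells after 48h siRNA knockdown (100 nM), 5 h Pam3CSK4 priming and 24 h cytosolic LipidA. Values were expressed relative to negative-control wells as robust z-scores.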

For CCUACCCGAUUAUUCUUACTT against C2cd2l, which z-score is on record?
The z-score was 0.125 (inactive).

With GGCAGUUUGAGAUUGUGUCTT against Thbs2 as the sequence, how does the z-score read?
The z-score was -0.00379 (inactive).

For GCCAUCACGAGCUAAAACCTT against Smad5, which z-score is on record?
Its z-score is -1.91 (inactive).

With CCGAUGAUCAGAGAAACAGTT against Prkar2b as the sequence, how does the z-score read?
Its z-score is -1.25 (inactive).

For GCUGCUUUCUUUGGAGGACTT against Olfr484, which z-score is on record?
The z-score was 2.27 (active).

For CGACUGAUAGAUGAGUAAATT against C130026L21Rik, which z-score is on record?
The z-score was 0.424 (inactive).

With GGGCAAGAAAGGUGUUUUGTT against Prdx5 as the sequence, how does the z-score read?
The z-score was 0.432 (inactive).

Which z-score does the source give for CGUGGGCCUAUGCUUGUCATT against Tsc1 here?
Its z-score is 0.32 (inactive).

Which z-score does the source give for GGCUGGAUGUCAGAUUGCATT against Olfr1389 here?
The z-score was -1.38 (inactive).

Which z-score does the source give for GGGUGAGAAAAUUCACGAGTT against Tubg2 here?
The z-score was 0.536 (inactive).

For GCAAAGGACCUAAUUUAUUTT against Ehd4, which z-score is on record?
The z-score was 1.13 (inactive).

With GGAAUCAGCUAAUGAUUUCTT against Tyw1 as the sequence, how does the z-score read?
Its z-score is 0.819 (inactive).

Which z-score does the source give for CCACAGCCAAAUGCACAAGTT against Platr26 here?
The z-score was 0.31 (inactive).

With GGUGAAAACGUGGUUCCAGTT against Bsx as the sequence, how does the z-score read?
The z-score was -0.0072 (inactive).

With GGAGAAGAGCCUUCUCAAGTT against Srsf4 as the sequence, how does the z-score read?
The z-score was 2.05 (active).

Which z-score does the source give for GGAGAACUGUAAAUAAACUTT against Duoxa2 here?
The z-score was -2.1 (active).

For GCGAGAGAUGAAAUGGGUGTT against Tbc1d10c, which z-score is on record?
Its z-score is 1.07 (inactive).

For GAGAAUGAGUUCUGCCCAGTT against Lhb, which z-score is on record?
The z-score was 2.24 (active).

Which z-score does the source give for GGAUCUGAGUGCUCUACUGTT against Kctd20 here?
The z-score was 2.08 (active).

For GCAUUUCAGCAGAACAAUATT against Phldb1, which z-score is on record?
The z-score was 0.5 (inactive).

Which z-score does the source give for GGACUUAUCAAGCUGGUUUTT against Rps25 here?
Its z-score is -1.48 (inactive).

With GGUCGCUACAAGAUGACUUTT against Hapln4 as the sequence, how does the z-score read?
Its z-score is 0.289 (inactive).

Which z-score does the source give for GGAAAUUUUUCGCAUGACCTT against Ddx39b here?
Its z-score is -2.13 (active).

With GCCGGUAAAAUUAAGGUGATT against Cyp2j9 as the sequence, how does the z-score read?
The z-score was -0.13 (inactive).

With GGUAUUUAGGUUGAUAACATT against Kbtbd8 as the sequence, how does the z-score read?
Its z-score is -0.206 (inactive).

For GCAUUGUGCUUUUGACAACTT against Abca15, which z-score is on record?
Its z-score is -0.173 (inactive).

With GCCGUCAGACAAGGAGGAATT against Magi1 as the sequence, how does the z-score read?
Its z-score is 2.43 (active).

With GGUGAUUUAGUUGUGUAAATT against Calcr as the sequence, how does the z-score read?
Its z-score is 0.294 (inactive).

With GGGUUUGAUUCAUCAAAAATT against Peli1 as the sequence, how does the z-score read?
Its z-score is 0.314 (inactive).

With UGAAUCACCACCCGGAAUGTT against Pcbd2 as the sequence, how does the z-score read?
Its z-score is 0.41 (inactive).

Which z-score does the source give for GGAACUGUGUGACUACUUUTT against Necab2 here?
Its z-score is 0.18 (inactive).

For GGUCUUGGAUGCAAACGAUTT against Pcdhga2, which z-score is on record?
The z-score was 0.518 (inactive).

With GCCAAACUAUCAGAGAUGGTT against Slc38a7 as the sequence, how does the z-score read?
The z-score was 0.0528 (inactive).

For CCUCUGAGUGGAACACCUATT against Sfr1, which z-score is on record?
Its z-score is -3.54 (active).

With GGCCAAGACACCCUUGUUUTT against Zfp524 as the sequence, how does the z-score read?
Its z-score is -0.376 (inactive).

For GGUGAAUAGAACAUCAUCUTT against Lrrc29, which z-score is on record?
Its z-score is -1.76 (inactive).

With GGUGCGUCCUGAAAUCAUCTT against Txndc12 as the sequence, how does the z-score read?
The z-score was -2.52 (active).

With GGUGGAACACAUAUUUUAATT against Tbc1d13 as the sequence, how does the z-score read?
The z-score was 0.837 (inactive).

With GGAUCGAACUGCCAUUGCUTT against A930104D05Rik as the sequence, how does the z-score read?
Its z-score is -0.201 (inactive).

Which z-score does the source give for GGGAUAUCCUACCAGGUCATT against Ppard here?
The z-score was -1.24 (inactive).

With CCAAGUGGGAUUUGCCAACTT against Ifi47 as the sequence, how does the z-score read?
Its z-score is -1.68 (inactive).

With GGAAGAAGCCUUUUGAGUGTT against Peg3 as the sequence, how does the z-score read?
The z-score was 1.39 (inactive).

For CGCAGUACCUAUUUGAGCGTT against Hs6st1, which z-score is on record?
Its z-score is 1.62 (inactive).

Which z-score does the source give for GGAGAAAGCAAGGAUAAUCTT against Rgs20 here?
Its z-score is 0.562 (inactive).

Which z-score does the source give for GGAGGAGAACAGCAAUCUUTT against Speer4d here?
The z-score was -2.38 (active).

With GGAAGAGGAAGAAAAAAAGTT against Iqcf4 as the sequence, how does the z-score read?
Its z-score is -0.411 (inactive).

Which z-score does the source give for GGUAGCAGACAGCUACCCUTT against Tnfsf15 here?
Its z-score is 0.405 (inactive).

With GGGAUCAUUGCUGUCCUCUTT against Adora2b as the sequence, how does the z-score read?
Its z-score is -1.33 (inactive).

For CCAUUAUCCUGGUGUGUAUTT against Olfr1362, which z-score is on record?
Its z-score is -0.0735 (inactive).

For GGUCAUUGAUCUCAGCAACTT against Optc, which z-score is on record?
Its z-score is -0.427 (inactive).

For GGAAAAGCCUACUUCAAAATT against Efcab7, which z-score is on record?
The z-score was 0.9 (inactive).

For CGAUUUUACCAACCGCUGCTT against Chtf18, which z-score is on record?
The z-score was 0.702 (inactive).

For GGAAGAAAACAUUUAGCCCTT against Mmd2, which z-score is on record?
The z-score was 0.504 (inactive).

With GGGACAAGUGACUGAAUUGTT against Dio3 as the sequence, how does the z-score read?
The z-score was 0.408 (inactive).

Which z-score does the source give for GCAACCAUUUAAGAAGACCTT against Tnfrsf9 here?
The z-score was -0.301 (inactive).

With “GGAGCUCCUGAACAGGAUCTT against Gpr26” as the sequence, how does the z-score read?
Its z-score is 2.13 (active).

For GCGGUCAAAUGCAACAAACTT against Fabp5, which z-score is on record?
Its z-score is -0.33 (inactive).

For GGUUAUCAUACUUUUUGUGTT against Phf10, which z-score is on record?
Its z-score is -0.582 (inactive).

For CCAGCAAAAUCACUUAAUATT against Emb, which z-score is on record?
The z-score was -0.648 (inactive).

With GGUAGCCAUAUCUAACAGCTT against Scd1 as the sequence, how does the z-score read?
The z-score was -2.02 (active).

Which z-score does the source give for GGUGUUUGAAGAGCUGACATT against Pde6b here?
Its z-score is -1.85 (inactive).

For GCAAUUCCUCUUUUAGUCCTT against Spag6l, which z-score is on record?
The z-score was -1.38 (inactive).

Which z-score does the source give for GCCAAAUGAGUCAGAUACUTT against Ak3 here?
The z-score was -0.402 (inactive).

With GGUGGAGGAUUUUUCAGAUTT against Hs6st2 as the sequence, how does the z-score read?
Its z-score is 2.42 (active).

With CCCAAUUAGGCUAUGCUAATT against Amfr as the sequence, how does the z-score read?
Its z-score is 2.27 (active).

Which z-score does the source give for GGAUGCAGAAGAUUUUGUGTT against Ptprcap here?
The z-score was -0.704 (inactive).

With GCCCAUAAACUGAUGGUGGTT against Tbc1d24 as the sequence, how does the z-score read?
The z-score was -0.45 (inactive).

For GGACCGGUUUAUUUGGCGGTT against Mmp2, which z-score is on record?
The z-score was 3.43 (active).

For GGCAAAAUCGUGAAAAUUCTT against Vwf, which z-score is on record?
Its z-score is -0.144 (inactive).
